These results are taken from PubChem BioAssay (NCATS).

Records with an inconclusive call do not appear. Where a call stands in place of a potency, no number is given. Active and inactive are the calls of the source. Calls follow the shape of the dose curve; as a rule, active = well fitted inhibition curve with a large enough effect; inconclusive = small, poorly fitted or top-dose-only effect; inactive = flat fitted curve, though single readings scatter. Bridge positions count the residues as written; N and C are the ends. Square brackets hold non-standard residues; d marks the D form. Peptide text beside a SMILES is read from it. * marks the point of attachment. Ileψ(thiazoline)Cys = CC[C@H](C)[C@H](N)C1=N[C@H](C(=O)*)CS1; d(aIle) = CC[C@H](C)[C@@H](N)C(=O)O; dOrn = NCCC[C@@H](N)C(=O)O
Potency is read from the fitted curve at half-maximal effect.

The first assay relates to CP185. The assay is described as follows: qHTS profiling for inhibitors of Plasmodium falciparum proliferation (AID 504749). Also: nearly all actives have a fitted effect of over 60% in size. The following applies: P. falciparum in erythrocytes, SYBR Green DNA, 72 h; series mostly up to 12.8 µM. Put shortly:
(§1)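 Fluorescence of SYBR Green-bound parasite DNA, read at 485/535 nm, served as the growth measure. Infected erythrocytes were cultured with compound 72 h; artemisinin (0.29 uM) and DMSO wells defined the normalization range.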
In general terms: qHTS replaces the single test concentration by a dilution series.
Regarding `C[C@H](CCC(=O)O)[C@H]1CC[C@@H]2[C@@H]3[C@@H](O)C[C@H]4C[C@@H](O)CC[C@@]4(C)[C@H]3CC[C@@]21C`, the Potency entry is “inactive”.
Regarding `CN(C/C=C\c1ccccc1)Cc1cccc2ccccc12`, the Potency result was “inactive”.
`CCC(=O)OCC(=O)[C@@]1(OC(=O)CC)[C@H](C)C[C@@H]2[C@@H]3[C@H]([C@@H](O)C[C@@]21C)[C@]1(C)C=CC(=O)C=C1C[C@@H]3Cl`: the Potency entry was “inactive”.
The same measure, in the same setting: to `C[C@H](C(=O)O)c1cccc(Oc2ccccc2)c1` belongs “inactive”.
Same read-out and setting: to `CC1(C)[C@@H](OC(=O)CCC(=O)O)CC[C@@]2(C)[C@H]1CC[C@@]1(C)[C@H]2C(=O)C=C2[C@H]3C[C@](C)(C(=O)O)CC[C@]3(C)CC[C@@]21C` belongs “inactive”; to `CCOC(=O)O[C@@H](C)OC(=O)[C@@H]1N2C(=O)[C@@H](NC(=O)[C@@H](N)c3ccccc3)[C@H]2SC1(C)C`, “inactive”.
Still for that read-out and setting: the entry for `Cc1ccsc1/C=C\C1=NCCCN1C` is “inactive”; for `C#C[C@]1(O)CC[C@@H]2[C@H]3CCC4=CCCC[C@@H]4[C@@H]3CC[C@@]21C` it is “inactive”.
Consider `CC[C@H](C)[C@H](N)C1=N[C@H](C(=O)N[C@@H](CC(C)C)C(=O)N[C@@H](CCC(=O)O)C(=O)N[C@@H](C(=O)N[C@H]2CCCCNC(=O)[C@@H](CC(N)=O)NC(=O)[C@@H](CC(=O)O)NC(=O)[C@@H](Cc3cnc[nH]3)NC(=O)[C@@H](Cc3ccccc3)NC(=O)[C@@H]([C@@H](C)CC)NC(=O)[C@@H](CCCN)NC2=O)[C@@H](C)CC)CS1` ({Ileψ(thiazoline)Cys}-LE[d(aIle)]K[dOrn][d(aIle)][dF][dH][dD][dN]; lactam 4-C), for which the Potency entry was “inactive”.
On to `O=C(O)COCCN1CCN([C@@H](c2ccccc2)c2ccc(Cl)cc2)CC1`, for which the Potency entry was “inactive”.
Consider `CCN(CC)CCOC(=O)[C@@H](Cc1cccc2ccccc12)C[C@@H]1CCCO1`, for which the Potency result is “inactive”.
As for `C[C@@H](CNC1CCCCC1)OC(=O)c1ccccc1`, the Potency entry was “inactive”.
The same measure, in the same setting: to `CC[C@H](CO)NCCN[C@@H](CC)CO` belongs “inactive”.

The next assay has as its system CP191. Described as above. The following applies: P. falciparum in erythrocytes, SYBR Green DNA, 72 h; series mostly up to 12.8 µM. The method, boiled down: as §1
For the compound `CN1CCO[C@H](c2ccccc2)c2ccccc2C1`, the Potency entry is “inactive”.
As for `C[C@H](CCC(=O)O)[C@H]1CC[C@@H]2[C@@H]3[C@@H](O)C[C@H]4C[C@@H](O)CC[C@@]4(C)[C@H]3CC[C@@]21C`, the Potency entry was “inactive”.
Take `CN(C/C=C\c1ccccc1)Cc1cccc2ccccc12`: the Potency entry was “inactive”.
With `C[C@H](C(=O)O)c1cccc(Oc2ccccc2)c1`, the Potency entry was “inactive”.
Still for that read-out and setting: the entry for `CC1(C)[C@@H](OC(=O)CCC(=O)O)CC[C@@]2(C)[C@H]1CC[C@@]1(C)[C@H]2C(=O)C=C2[C@H]3C[C@](C)(C(=O)O)CC[C@]3(C)CC[C@@]21C` is “inactive”.
Regarding `CCOC(=O)O[C@@H](C)OC(=O)[C@@H]1N2C(=O)[C@@H](NC(=O)[C@@H](N)c3ccccc3)[C@H]2SC1(C)C`, the Potency result was “inactive”.
As to `Cc1ccsc1/C=C\C1=NCCCN1C`, the Potency result is “inactive”.
Still for that read-out and setting: the entry for `C#C[C@]1(O)CC[C@@H]2[C@H]3CCC4=CCCC[C@@H]4[C@@H]3CC[C@@]21C` is “inactive”; for `CC[C@H](C)[C@H](N)C1=N[C@H](C(=O)N[C@@H](CC(C)C)C(=O)N[C@@H](CCC(=O)O)C(=O)N[C@@H](C(=O)N[C@H]2CCCCNC(=O)[C@@H](CC(N)=O)NC(=O)[C@@H](CC(=O)O)NC(=O)[C@@H](Cc3cnc[nH]3)NC(=O)[C@@H](Cc3ccccc3)NC(=O)[C@@H]([C@@H](C)CC)NC(=O)[C@@H](CCCN)NC2=O)[C@@H](C)CC)CS1` ({Ileψ(thiazoline)Cys}-LE[d(aIle)]K[dOrn][d(aIle)][dF][dH][dD][dN]; lactam 4-C) it is “inactive”; for `CCN(CC)CCOC(=O)[C@@H](Cc1cccc2ccccc12)C[C@@H]1CCCO1` it is “inactive”.
In the case of `Clc1ccc([C@H](Cn2ccnc2)OCc2c(Cl)cccc2Cl)c(Cl)c1`, the Potency was 3.16 µM (active).
Still for that read-out and setting: to `CC[C@H](CO)NCCN[C@@H](CC)CO` belongs “inactive”.

In the next assay the test system is CP192. Described as above. The following applies: P. falciparum in erythrocytes, SYBR Green DNA, 72 h; series mostly up to 12.8 µM. The method, boiled down: as §1
Turning to `CN1CCO[C@H](c2ccccc2)c2ccccc2C1`, the Potency entry was “inactive”.
Regarding `C[C@H](CCC(=O)O)[C@H]1CC[C@@H]2[C@@H]3[C@@H](O)C[C@H]4C[C@@H](O)CC[C@@]4(C)[C@H]3CC[C@@]21C`, the Potency result was “inactive”.
For the compound `CN(C/C=C\c1ccccc1)Cc1cccc2ccccc12`, the Potency entry is “inactive”.
`CCC(=O)OCC(=O)[C@@]1(OC(=O)CC)[C@H](C)C[C@@H]2[C@@H]3[C@H]([C@@H](O)C[C@@]21C)[C@]1(C)C=CC(=O)C=C1C[C@@H]3Cl`: the Potency entry was “inactive”.
As to `C[C@H](C(=O)O)c1cccc(Oc2ccccc2)c1`, the Potency entry was “inactive”.
On to `CC1(C)[C@@H](OC(=O)CCC(=O)O)CC[C@@]2(C)[C@H]1CC[C@@]1(C)[C@H]2C(=O)C=C2[C@H]3C[C@](C)(C(=O)O)CC[C@]3(C)CC[C@@]21C`, for which the Potency entry was “inactive”.
Regarding `Cc1ccsc1/C=C\C1=NCCCN1C`, the Potency result was “inactive”.
On the same count and under the same terms, to `C#C[C@]1(O)CC[C@@H]2[C@H]3CCC4=CCCC[C@@H]4[C@@H]3CC[C@@]21C` belongs “inactive”; to `CC[C@H](C)[C@H](N)C1=N[C@H](C(=O)N[C@@H](CC(C)C)C(=O)N[C@@H](CCC(=O)O)C(=O)N[C@@H](C(=O)N[C@H]2CCCCNC(=O)[C@@H](CC(N)=O)NC(=O)[C@@H](CC(=O)O)NC(=O)[C@@H](Cc3cnc[nH]3)NC(=O)[C@@H](Cc3ccccc3)NC(=O)[C@@H]([C@@H](C)CC)NC(=O)[C@@H](CCCN)NC2=O)[C@@H](C)CC)CS1` ({Ileψ(thiazoline)Cys}-LE[d(aIle)]K[dOrn][d(aIle)][dF][dH][dD][dN]; lactam 4-C), “inactive”.
For the compound `O=C(O)COCCN1CCN([C@@H](c2ccccc2)c2ccc(Cl)cc2)CC1`, the Potency entry was “inactive”.
On to `C[C@@H](CNC1CCCCC1)OC(=O)c1ccccc1`, for which the Potency entry is “inactive”.
For `CC[C@H](CO)NCCN[C@@H](CC)CO`, the Potency entry is “inactive”.
